The panel holds about 83,000 compounds, 20% with a hit somewhere; the sample as a whole holds those more often.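 The endpoint reported here, percent growth, reads 100 for growth as untreated, 0 for no net growth and -100 for all cells dead.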 Values without a mark were called inactive. Active and inactive are the calls of the source. How the source made its calls: active means growth percent below 10; inactive means the rest.
How the values were obtained:
Experiment in all cases: NCI-60 one-dose screen, 48 h (100 = growth as untreated, 0 = no growth, -100 = all killed)
Details in all cases: 10 µM unless noted
[1] = tested on: HCT-15 colon
[2] = tested on: HT29 colon
[3] = tested on: SNB-75 CNS
[4] = tested on: SNB-19 CNS
[5] = tested on: PC-3 prostate
[6] = tested on: SK-MEL-5 melanoma
[7] = tested on: UACC-62 melanoma
[8] = tested on: LOX IMVI melanoma
[9] = tested on: SK-MEL-28 melanoma
[10] = tested on: U251 CNS

Structure (SMILES)	growth [1]	growth [2]	growth [3]	growth [4]	growth [5]	growth [6]	growth [7]	growth [8]	growth [9]	growth [10] [%]
COc1cc(/C(C)=C(\c2ccc(Cl)cc2)c2ccc(OCCN(C)C)cc2)ccc1F	18.1%	5.91% (active)	65.4%	87.7%	58.1%	44.2%	50.3%	38.3%	64.5%	–
COc1ccc(C(=O)C2C(C#N)C(C#N)C3C=Cc4ccccc4N32)cc1 (stereo not given)	16.9%	8.8% (active)	-21.3% (active)	32.7%	29.2%	15.2%	57.6%	–	57.6%	–
CNCCn1c(=O)c2cc(OC)c(OC)cc2c2ccc3cc4c(cc3c21)OCO4	17.3%	2.8% (active)	-0.403% (active)	8.32% (active)	8.41% (active)	-60.7% (active)	-79.7% (active)	-46.1% (active)	-34.2% (active)	–
Cc1c(C)c([N+](=O)[O-])c(C)c([N+](=O)[O-])c1C	108%	93.5%	104%	97.1%	98.7%	101%	102%	99.6%	104%	–
Cn1c2ccccc2c2c3c(c4c5ccccc5n(C)c4c21)C(=O)OC3	96.7%	105%	68.1%	92.7%	90.6%	93.5%	88.6%	88.2%	120%	–
Cc1ccc(-n2c3c(c(-c4ccccc4)c2-c2ccccc2)C2=NCCN2C=N3)cc1	81.3%	88%	70.5%	88.5%	76.8%	68.1%	75.1%	–	110%	–
CC(C)(C)CC(C)(C)n1nnnc1C(NC12CC3CC(CC(C3)C1)C2)c1ccccc1 (stereo not given)	84.5%	79.9%	80.5%	90.5%	77.6%	88.9%	69.2%	87.6%	99.6%	–
CCc1ccc(-c2cn3ccnc3c(-c3ccc4ncn(Cc5ccccc5)c4c3)n2)cc1	25.3%	31.2%	70.7%	79.1%	49.6%	52.1%	75.1%	49.8%	80.9%	–
CCN(c1ccccc1)S(=O)(=O)c1cc([N+](=O)[O-])ccc1Cl	75.7%	63%	66.2%	85%	76.8%	45.3%	57.5%	52.4%	88.8%	–
C=C(C)[C@@H]1CC[C@]2(C(=O)N[C@H](CO)Cc3ccccc3)CC[C@]3(C)[C@H](CC[C@@H]4[C@@]5(C)CCCNC(C)(C)[C@@H]5CC[C@]43C)[C@@H]12	-82.3% (active)	-86.1% (active)	-95.1% (active)	-88% (active)	-84.9% (active)	-95.5% (active)	-85.6% (active)	-86.2% (active)	-92.3% (active)	–
CN1CCN(C(=O)[C@]23CCC(C)(C)C[C@H]2C2=CC[C@@H]4[C@@]5(C)C/C(=C/c6ccncc6)C(=O)C(C)(C)[C@@H]5CC[C@@]4(C)[C@]2(C)CC3)CC1	36.3%	5.24% (active)	85.2%	61.2%	19.5%	54.3%	–	40.2%	74.7%	–
COc1ccccc1NS(=O)(=O)c1cccc(C(=O)Nc2ccc(Br)cc2)c1	37.8%	46.6%	65.9%	53.4%	25.4%	-31.7% (active)	32.1%	–	62.9%	–
COc1cccc(-c2nc3occn3c2-c2ccnc(NCCNS(=O)(=O)c3ccc(C(F)(F)F)cc3)n2)c1	80%	85.1%	87%	98%	77.6%	82.5%	66.5%	93.3%	108%	–
O=C1c2ccc3c4c(ccc(c24)C(=O)N1CCCNCc1ccccc1F)C(=O)N(CCCNCc1ccccc1F)C3=O	-60.6% (active)	-77% (active)	-98.2% (active)	-64.3% (active)	-59.1% (active)	-96.2% (active)	-57.6% (active)	-71.9% (active)	-93.6% (active)	–
CCNc1nc2cc(Nc3ccnc4cc(Cl)ccc34)ccc2o1	40.9%	31.5%	83.7%	84.4%	64.3%	48.2%	70.9%	58.5%	80.7%	–
OCc1cnccc1NCCCOc1ccccc1	105%	102%	99.6%	94.9%	–	97.1%	90.5%	99.4%	109%	–
c1ccc2cc(Cn3c(-c4cccc5ccccc45)[n+](Cc4ccc5ccccc5c4)c4c5ccccc5c5ccccc5c43)ccc2c1	-60.4% (active)	-49.5% (active)	-66.3% (active)	-82.7% (active)	-46.7% (active)	–	-74.5% (active)	-84.3% (active)	-61.5% (active)	–
CCOC(=O)/C(C#N)=C1/NNC(=Nc2cccnc2)S1	101%	98.3%	92%	95.9%	88.6%	–	95.5%	95.7%	105%	–
C=C1C(=O)O[C@H]2[C@H]1CC/C(COC(=O)NCC(C)c1ccc(CC(C)C)cc1)=C\CC[C@@]1(C)O[C@@H]21 (stereo not given in full)	-59.2% (active)	-60.6% (active)	-5.57% (active)	36.9%	0.0191% (active)	–	-37.7% (active)	-83.8% (active)	-66.7% (active)	–
COc1cc(/C=C/c2cc(O)c(C(C)=O)c(O)c2)cc2c1O[C@]1(C)CC[C@@H](O)C(C)(C)[C@H]1C2	42.8%	34.9%	7.67% (active)	56.4%	45.2%	65.2%	38.7%	35.1%	51.4%	–
COc1ccc(/C=C/c2nc(Nc3ccc(S(=O)(=O)Nc4cc(C)on4)cc3)c3ccccc3n2)cc1	48.8%	69.3%	74.7%	83.2%	74.7%	43.5%	17.5%	31.5%	91.7%	–
O=C1NN(C(=O)c2ccccc2)C(c2ccc(Cl)c(Cl)c2)=C/C1=C\c1ccc([N+](=O)[O-])cc1	71.8%	101%	65.3%	58.7%	46.7%	86.8%	70.3%	86.9%	111%	–
CCCCOc1ccc(/C(C)=N/Nc2cc(C)nc3ccc(Br)cc23)cc1	7.75% (active)	–	103%	91.9%	80.3%	96.7%	98.5%	33.9%	–	31.9
CCCC/C=N/NC(=S)NCc1ccccc1	95.8%	101%	86%	95.9%	86.1%	97.1%	93.8%	97.3%	98.2%	–
COc1ccc2c(c1)C(=O)CC(c1ccccc1OC)O2 (stereo not given)	93.1%	107%	80.4%	98.8%	104%	98.7%	85.8%	89.3%	106%	–
CN(C)c1ccc(C2C(C#N)=C(/N=C/c3ccccc3)Oc3c2ccc2ccccc32)cc1 (stereo not given)	48%	69.9%	-0.718% (active)	74.2%	50.7%	71.5%	–	–	80.1%	–
CCOC(=O)Oc1c(OC)cc(C(=O)c2ccc(OC)c(OC(=O)CCl)c2OC)cc1OC	16.6%	35.9%	36.3%	22.8%	23%	34.9%	30.6%	43.5%	47.4%	–
CCN1C(=O)/C(=C/C(=O)OC)S/C1=N\NC(=O)c1cc2ccc1/C=C\c1ccc(cc1)/C=C\2	68.4%	45.2%	78.8%	85.6%	56.7%	92.5%	78.6%	73.5%	100%	–
COc1cc2c(c(O)c1Br)C(=O)c1c(O)cc(C[C@H](C)O)cc1[C@H]2[C@H]1c2cc(C[C@H](C)O)cc(O)c2C(=O)c2c1cc(OC)c(Br)c2O	8.27% (active)	11%	-6.83% (active)	18.1%	16.2%	-74.1% (active)	4.54% (active)	4.77% (active)	31.8%	–

Source: PubChem BioAssay (NCI)
